Our source for the composite z-score and z-score values is PubChem BioAssay.

The nature of assay [1]: small molecules captured by biotinylated probe aFSTL3 – biochemical, small-molecule microarray, fluorescence 635/667, stem cell growth factor project, primary screen (AID 1064).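 Further: measures binding of the biotinylated anti-FSTL3 antibody to printed compounds.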 Conditions: higher = more signal.
The nature of assay [2]: binders from COS7 lysate, DM2A8 probe, primary screen, torsin A project, cell lysate, small-molecule microarray, fluorescence 635/667 (AID 1065). Conditions: higher = more signal, COS7 lysate expressing mutant human TOR1A.
A short description of assay [3]: small molecules captured by biotinylated probe aFGF2 – biochemical, small-molecule microarray, fluorescence 635/667, stem cell growth factor project, primary screen (AID 1067).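 Further: measures binding of biotinylated aFGF2 protein to printed compounds on slides; z-score merges feature fluorescence and signal-to-noise across triplicate slides.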 Conditions: higher = more signal.
A short description of assay [4]: small molecules captured by biotinylated probe aFGF10 – biochemical, small-molecule microarray, fluorescence 635/667, stem cell growth factor project, primary screen (AID 1071).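 Further: score merges 667 nm spot intensity and signal to noise from triplicate slides.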 Conditions: higher = more signal.
Assay [5] addresses Neurogenic locus notch homolog protein 2 (Homo sapiens) (UniProt Q04721). Put plainly: small molecules binding Notch2 protein – biochemical, small-molecule microarray, 635 nm fluorescence, stem cell growth factors, primary screen (AID 1073). The settings on record: higher = more signal.
In assay [6] the target is Pro-neuregulin-1, membrane-bound isoform (Homo sapiens) (UniProt Q02297). Put plainly: small molecules binding neuregulin-1 protein – biochemical, small-molecule microarray, fluorescence 635/667, psychiatric disease protein project, primary screen (AID 1075).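 Further: score combines 667 nm spot fluorescence with signal to noise.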 The settings on record: NRG1 binding, 635 nm fluorescence, higher = more signal.
In assay [7] the test system is Neuregulin-1 EGF-like domain. Put plainly: small molecules binding NRG1 EGF domain – biochemical, small-molecule microarray, 635 nm fluorescence, primary screen (AID 1081).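 Further: binding of the protein to compounds printed on small-molecule microarray slides.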 The settings on record: higher = more signal.
The nature of assay [8]: FRG1 expression reporter modulators in myotubes – cell-based, C2C12 myotubes, firefly/Renilla luciferase, luminescence, FRG1 inhibition for FSHD, primary screen (AID 1084). Conditions: FRG1 promoter luciferase, higher = more signal, called active from +8 up or from −8 down.
Assay [9] is described as follows: small molecules captured by biotinylated probe aFST – biochemical, small-molecule microarray, fluorescence 635/667, stem cell growth factor project, primary screen (AID 1086).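 Further: score merges 667 nm fluorescence with signal-to-noise of each printed compound spot.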 The settings on record: higher = more signal.
Assay [10] can be described thus: binders of probe aHhip on microarray, primary screen, stem cell growth factor project, biochemical, small-molecule microarray, fluorescence 635/667 (AID 1087).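 Further: score merges spot fluorescence at 667nm with spot signal to noise ratio.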 Conditions: higher = more signal.
Assay [11] concerns PRMT1 (protein arginine N-methyltransferase 1). The assay can be described thus: small molecules binding arginine methyltransferase PRMT1 – biochemical, small-molecule microarray, 635 nm fluorescence, primary screen (AID 1088).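 Further: binding of Prmt1 protein to compounds spotted on small-molecule microarray slides.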 Conditions: higher = more signal.
Assay [12] is described as follows: growth effects on S. cerevisiae YJM789 – YJM789 clinical isolate, OD600, 24 h, basal, primary screen (AID 1089).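 Further: growth of clinical yeast isolate S. cerevisiae YJM 789 seeded 1000 cells per well; test concentration not given here.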 The settings on record: higher = more signal, called active from +8 up or from −8 down.
Assay [13] is described as follows: S. pombe growth modifiers, basal conditions – strain 972, OD600, 24 h, no modulator, primary screen (AID 1090).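 Further: basal condition with compound alone and no growth modifier present; test concentration not given here.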 Conditions: S. pombe 972 growth, higher = more signal, called active from +8 up or from −8 down.
The nature of assay [14]: budding yeast growth modifiers under rapamycin – strain BY4716, OD600, 96 h, primary screen (AID 1091). Further: test concentration not given here. Conditions: S. cerevisiae BY4716 + rapamycin, higher = more signal, called active from +8 up or from −8 down.
In assay [15] the target is Torsin-1A-interacting protein 2 (Homo sapiens) (UniProt Q8NFQ8). The assay can be described thus: small molecules binding lysate-expressed LULL1 – cell lysate, human LULL1 lysate, 635/667 nm fluorescence, primary screen (AID 1092).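 Further: probe is lysate of COS7 cells overexpressing human LULL1; score merges per-feature 667 nm fluorescence with signal-to-noise.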 The settings on record: small-molecule microarray, hLULL1 lysate binding, 635 nm fluorescence; higher = more signal.
Assay [16] is described as follows: optical density change of DRC41 E. coli – strain DRC41, OD650, 24 h, E. coli filamentation project, primary screen (AID 1093).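 Further: MC1000 strain lacking acrAB efflux and sulA so SOS filamentation is blocked; test concentration not given here.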 The settings on record: E. coli DRC41 growth, higher = more signal, called active from +8 up or from −8 down.
Assay [17] can be described thus: probe aLefty2 binding to arrayed compounds – biochemical, biotinylated probe, 635/667 nm fluorescence, primary screen (AID 1094).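 Further: score merges spot fluorescence near 667 nm with spot signal-to-noise ratio.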 Conditions: small-molecule microarray, higher = more signal.
Assay [18] concerns Noggin (protein binding on small-molecule microarray). The assay can be described thus: small molecules binding Noggin protein – biochemical, 635/667 nm fluorescence, primary screen (AID 1095).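 Further: score merges 667 nm feature fluorescence with signal to noise over triplicate slides.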 Conditions: 635 nm fluorescence, higher = more signal.
Assay [19] deals with Neurogenic locus notch homolog protein 3 (Homo sapiens) (UniProt Q9UM47). Put plainly: small molecules binding NOTCH3 protein – biochemical, 635/667 nm fluorescence, primary screen (AID 1096). The settings on record: small-molecule microarray, 635 nm fluorescence, higher = more signal.
Assay [20] is described as follows: probe aEGFR binding to arrayed compounds – biochemical, biotinylated probe, 635/667 nm fluorescence, primary screen (AID 1097).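 Further: probe is a biotinylated anti-EGFR antibody binding compounds printed on slides; score combines fluorescence near 667 nm and signal to noise of each spot.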 Conditions: small-molecule microarray, higher = more signal.

The source made the active and inactive calls.

Neurogenic locus notch homolog protein 3 (Homo sapiens), sequence (Q9UM47 whole entry, looked up): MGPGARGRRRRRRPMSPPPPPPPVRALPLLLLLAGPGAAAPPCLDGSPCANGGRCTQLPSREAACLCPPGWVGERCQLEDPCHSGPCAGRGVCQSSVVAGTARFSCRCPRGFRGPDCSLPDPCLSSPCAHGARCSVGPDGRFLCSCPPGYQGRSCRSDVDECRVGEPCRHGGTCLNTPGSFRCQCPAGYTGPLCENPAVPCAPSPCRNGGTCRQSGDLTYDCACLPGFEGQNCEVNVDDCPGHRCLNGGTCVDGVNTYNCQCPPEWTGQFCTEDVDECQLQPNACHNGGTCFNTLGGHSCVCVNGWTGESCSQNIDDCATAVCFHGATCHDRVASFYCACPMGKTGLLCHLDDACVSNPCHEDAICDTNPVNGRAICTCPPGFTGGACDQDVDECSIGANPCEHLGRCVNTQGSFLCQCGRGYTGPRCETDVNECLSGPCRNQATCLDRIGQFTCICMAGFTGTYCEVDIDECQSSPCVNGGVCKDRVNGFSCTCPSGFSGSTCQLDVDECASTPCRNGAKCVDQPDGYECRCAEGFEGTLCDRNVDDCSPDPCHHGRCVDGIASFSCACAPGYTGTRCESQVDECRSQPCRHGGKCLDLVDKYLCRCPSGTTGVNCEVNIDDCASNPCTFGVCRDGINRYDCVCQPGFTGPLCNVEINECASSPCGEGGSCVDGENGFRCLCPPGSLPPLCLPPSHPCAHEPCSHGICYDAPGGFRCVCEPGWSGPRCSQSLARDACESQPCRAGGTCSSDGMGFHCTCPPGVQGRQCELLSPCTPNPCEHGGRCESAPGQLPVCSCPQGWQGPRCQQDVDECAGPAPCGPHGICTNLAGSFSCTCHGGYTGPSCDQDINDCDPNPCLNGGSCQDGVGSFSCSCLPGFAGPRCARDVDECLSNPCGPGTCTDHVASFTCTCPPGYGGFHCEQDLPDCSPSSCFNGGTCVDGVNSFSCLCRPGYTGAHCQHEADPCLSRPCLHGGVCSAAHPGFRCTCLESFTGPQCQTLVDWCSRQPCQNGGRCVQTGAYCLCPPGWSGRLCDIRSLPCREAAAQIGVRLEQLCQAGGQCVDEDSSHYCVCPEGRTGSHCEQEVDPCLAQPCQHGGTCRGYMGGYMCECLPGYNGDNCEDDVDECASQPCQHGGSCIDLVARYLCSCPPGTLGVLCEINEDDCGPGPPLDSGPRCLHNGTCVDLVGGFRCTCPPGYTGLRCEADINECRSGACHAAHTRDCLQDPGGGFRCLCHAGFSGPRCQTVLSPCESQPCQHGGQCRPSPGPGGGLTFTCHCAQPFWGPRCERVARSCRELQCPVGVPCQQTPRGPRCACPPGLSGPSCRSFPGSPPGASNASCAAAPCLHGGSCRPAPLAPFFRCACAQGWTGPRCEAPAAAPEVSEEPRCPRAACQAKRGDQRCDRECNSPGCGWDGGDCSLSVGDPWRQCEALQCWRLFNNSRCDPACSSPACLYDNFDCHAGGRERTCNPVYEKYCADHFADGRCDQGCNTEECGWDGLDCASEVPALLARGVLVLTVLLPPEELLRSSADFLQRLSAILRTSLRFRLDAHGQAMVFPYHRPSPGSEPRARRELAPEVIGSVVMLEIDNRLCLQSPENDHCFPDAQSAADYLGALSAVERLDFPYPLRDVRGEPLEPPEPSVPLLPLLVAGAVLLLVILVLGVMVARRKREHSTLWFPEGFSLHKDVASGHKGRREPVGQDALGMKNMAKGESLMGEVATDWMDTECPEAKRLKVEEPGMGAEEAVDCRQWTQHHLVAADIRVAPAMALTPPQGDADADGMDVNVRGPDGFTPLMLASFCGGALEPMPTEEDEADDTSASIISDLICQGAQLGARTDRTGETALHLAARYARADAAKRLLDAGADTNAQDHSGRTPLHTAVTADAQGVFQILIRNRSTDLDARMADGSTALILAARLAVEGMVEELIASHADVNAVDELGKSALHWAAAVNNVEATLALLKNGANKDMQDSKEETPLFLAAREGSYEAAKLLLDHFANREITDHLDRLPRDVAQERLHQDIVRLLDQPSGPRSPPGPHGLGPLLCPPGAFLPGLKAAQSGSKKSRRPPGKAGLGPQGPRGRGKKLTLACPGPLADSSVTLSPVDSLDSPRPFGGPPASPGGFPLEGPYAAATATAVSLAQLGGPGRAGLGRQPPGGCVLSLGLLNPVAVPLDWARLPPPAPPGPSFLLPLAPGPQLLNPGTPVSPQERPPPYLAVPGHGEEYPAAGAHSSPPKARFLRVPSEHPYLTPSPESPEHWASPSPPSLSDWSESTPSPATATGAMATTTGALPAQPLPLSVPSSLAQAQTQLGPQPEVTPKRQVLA
Torsin-1A-interacting protein 2 (Homo sapiens), sequence (Q8NFQ8 whole entry, looked up): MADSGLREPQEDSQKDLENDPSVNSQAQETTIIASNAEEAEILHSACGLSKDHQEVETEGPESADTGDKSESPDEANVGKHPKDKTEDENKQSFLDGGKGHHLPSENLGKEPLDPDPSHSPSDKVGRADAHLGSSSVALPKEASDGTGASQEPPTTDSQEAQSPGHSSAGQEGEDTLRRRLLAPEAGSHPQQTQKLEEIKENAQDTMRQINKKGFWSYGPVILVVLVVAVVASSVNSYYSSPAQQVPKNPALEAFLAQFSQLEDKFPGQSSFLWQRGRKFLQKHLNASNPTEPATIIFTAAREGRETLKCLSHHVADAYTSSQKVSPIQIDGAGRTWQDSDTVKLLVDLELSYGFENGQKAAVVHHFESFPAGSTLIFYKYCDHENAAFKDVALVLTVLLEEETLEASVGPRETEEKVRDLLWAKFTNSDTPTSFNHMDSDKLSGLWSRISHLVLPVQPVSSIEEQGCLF
Pro-neuregulin-1, membrane-bound isoform (Homo sapiens), sequence (Q02297 whole entry, looked up, the tested form may be a part, canonical isoform): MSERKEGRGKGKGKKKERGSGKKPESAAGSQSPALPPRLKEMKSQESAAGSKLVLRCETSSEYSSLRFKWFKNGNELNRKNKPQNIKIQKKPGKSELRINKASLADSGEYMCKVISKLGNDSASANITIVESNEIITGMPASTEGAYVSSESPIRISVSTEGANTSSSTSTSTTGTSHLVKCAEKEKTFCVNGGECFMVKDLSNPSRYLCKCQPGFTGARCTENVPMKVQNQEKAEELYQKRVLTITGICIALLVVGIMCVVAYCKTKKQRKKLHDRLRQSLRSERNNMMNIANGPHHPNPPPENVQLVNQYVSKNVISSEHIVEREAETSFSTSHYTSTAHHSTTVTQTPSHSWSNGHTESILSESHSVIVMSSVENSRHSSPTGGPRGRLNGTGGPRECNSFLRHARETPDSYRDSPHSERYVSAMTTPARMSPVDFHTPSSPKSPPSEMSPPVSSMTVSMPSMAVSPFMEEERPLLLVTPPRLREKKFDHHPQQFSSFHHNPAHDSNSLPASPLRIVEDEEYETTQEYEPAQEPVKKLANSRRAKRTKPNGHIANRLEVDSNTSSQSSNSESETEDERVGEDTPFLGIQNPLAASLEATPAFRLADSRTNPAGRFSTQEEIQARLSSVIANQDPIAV

For `CC(=O)c1ccc(C(O)C2C=CC3C(=O)N(c4ccccc4)C(=O)C3N2Nc2ccc(C#N)cc2)cc1` (stereo not given), the composite z-score is 0.0415 in assay [1]; 0.233 in assay [2]; -0.122 in assay [3]; -0.0474 in [4]; 0.833 in [5]; 1.5 in assay [6]. For the same compound, the composite z-score in assay [7] was 0.609; in assay [9] it was 0.766; in assay [10], -0.0645; in assay [11], 0.155; in assay [15], 3.76; in assay [17], -0.103. Moreover, the composite z-score in [18] is -0.442; in assay [19] it was 0.352; in assay [20], 0.0753. The z-score in assay [8] was -0.0141 (inactive); in assay [12], -0.623 (inactive); in assay [13], 1.04 (inactive); in assay [14] it was 2.05 (inactive); in assay [16], -0.963 (inactive).
With `CC=CC(O)C1C=CC2C(=O)N(c3ccccc3)C(=O)C2N1Nc1ccccc1F` (stereo not given), the composite z-score turned out to be 0.968 in assay [1]; 0.0233 in assay [2]; 0.384 in assay [3]; 0.547 in [4]; 0.264 in [5]; 0.82 in assay [6]. Also, the composite z-score in assay [7] was 1.36; in [9], 1.07; in assay [10] it was 0.0001; in assay [11] it was 0.841; in assay [15] it was 3.08; in assay [17], 0.535. Moreover, the values for the composite z-score in assay [18], in [19] and in assay [20] were -0.592, -0.411 and 0.312, respectively. Also, the z-score in assay [8] is 0.584 (inactive); in assay [12], -0.0071 (inactive); in [13], 1.4 (inactive); in assay [14], 0.741 (inactive); in [16] it was -0.463 (inactive).
In the case of `CCOC(=O)c1ccc(NC(=O)O[C@H]2[C@H](OC(=O)Nc3ccc4c(c3)OCO4)[C@H](OC(=O)Nc3ccc4c(c3)OCO4)[C@@H](OC)O[C@@H]2CO)cc1`, the composite z-score in assay [1] was found to be 0.237; in assay [2] it was 0.807; in [3] it was 0.129; in assay [4] it was 1.14; in [5], 1.59; in assay [6] it was 0.898. For the same compound, the composite z-score came out at 1.3 in assay [7]; 0.792 in [9]; 0.28 in assay [10]; 1.54 in assay [11]; 3.1 in assay [15]; 0.17 in assay [17]. Moreover, the composite z-score in [18] was 1.34; in assay [19], 1.06; in assay [20], 0.251. Also, the z-score is 1.08 (inactive) in assay [8]; 1.21 (inactive) in [12]; 1.57 (inactive) in assay [13]; 6.12 (inactive) in assay [14]; 0.62 (inactive) in assay [16].
`[N-]=[N+]=Nc1ccccc1C[C@]1(C(=O)N2CCOCC2)N=C(c2ccc(OCCCO)cc2)O[C@H]1c1ccccc1`: the composite z-score in assay [1] came out at 0.747; in assay [2], 1.49; in [3], 0.17; in assay [4], 0.983; in assay [5], 1.48; in assay [6] it was 1.13. Further, the composite z-score in [7] turned out to be 1.23; in [9], 1.29; in assay [10] it was 0.348; in assay [11] it was 1.55; in [15], 2.69; in [17], 0.178. Also, the composite z-score in assay [18] was 0.593; in assay [19], 0.871; in [20], 0.134. Also, the z-score in assay [8] is -1.62 (inactive); in assay [12], 0.491 (inactive); in [13], -8.46 (active); in assay [14], 1.42 (inactive); in assay [16] it was 1.94 (inactive).
With `CN(C)C(=O)C1N=C(c2ccc(OCCCO)cc2)N(c2ccccc2)O1` (stereo not given), the composite z-score is -0.135 in [1]; 0.18 in [2]; 0.0097 in [3]; 0.929 in assay [4]; 1.19 in [5]; 0.869 in [6]. Further, the composite z-score in [7] is 1.39; in assay [9], 0.514; in assay [10], 0.107; in assay [11], 1.56; in assay [15], 1.72; in assay [17], -0.244. Moreover, the composite z-score in [18] came out at 1.41; in assay [19], 1.05; in assay [20] it was 0.123. The z-score in assay [8] is 4.85 (inactive); in assay [12] it was -0.0944 (inactive); in assay [13] it was -1.17 (inactive); in [14], -0.582 (inactive); in [16], 1.15 (inactive).
